Data reported in PubChem BioAssay (EPA / NIEHS).
Active and inactive are the calls of the source. How the source made its calls: active means hit-call score of the fitted dose curve at least 0.9, where 1 is the maximum; inactive means score below 0.9.

Experiment: APR_HepG2_MitoMembPot_1hr: Apredica 1-hour HepG2 Assay for Mitochondrial Membrane Potential (AID 2282675)
Conditions: imaging, actives raise or lower the signal
Procedure: APR_HepG2_1hr is a cell-based, multiplexed-readout assay that uses HepG2, a human liver cell line, with measurements taken at 1 hour after chemical dosing in a 384-well plate.APR_HepG2_MitoMembPot_1hr is one of 10 assay component(s) measured or calculated from the APR_HepG2_1hr assay. It is designed to make measurements of dye binding, a form of membrane potential reporter, as detected with fluorescence intensity signals by HCS Fluorescent Imaging technology.Data from the assay component APR_HepG2_MitoMembPot_1hr was analyzed into 1 assay endpoint. This assay endpoint, APR_HepG2_MitoMembPot_1hr, was analyzed with bidirectional fitting relative to DMSO as the negative control and baseline of activity. Using a type of membrane potential reporter, gain or loss-of-signal activity can be used to understand changes in the signaling. Furthermore, this assay endpoint can be referred to as a primary readout, because this assay has produced multiple assay endpoints where this one serves a signaling function. To generalize the intended target to other relatable targets, this assay endpoint is annotated to the cell morphology intended target family, where the subfamily is organelle conformation.
Cells were treated with dimethyl sulfoxide (DMSO) as a solvent control at a final concentration of 0.5% v/v or with compounds in DMSO with a resulting final DMSO concentration of 0.5% v/v. Compound treatment was done at concentrations of 0.39, 0.78, 1.56, 3.12, 6.24, 12.5, 25, 50, 100, and 200 uM in duplicate on each plate. Cells were treated with compounds for 1, 24, or 72 hr. Carbonyl […] m-chloro-phenylhydrazone (CCCP) and taxol were used as positive controls for mitochondrial function and cytoskeletal stability, respectively; DMSO served as the negative control for this experiment. Cells were fixed by the direct addition of 50 uL formaldehyde in Hank's Balanced Salt Solution (HBSS) to a final concentration of 3.7%. After incubation in the fixation medium for 30 min at room temperature (293-298 K), cells were rinsed twice with HBSS and treated with cell permeabilization buffer (16 uL of 0.5% Triton X-100) for 10 min at room temperature (293-298 K) before labeling. For mitochondrial membrane potential and mitochondrial measurements, pre-fixed cells were incubated with 50 uL of MitoTracker Red CMXRos (Invitrogen) at a concentration of 250 nM for 30 min before fixation. In the remaining cases, post-fixed cells were labeled by incubation with a multiplexed mixture of primary antibodies in HBSS for 60 min at room temperature (293-298 K) to detect immunoreactivity of c-Jun (1:500), phospho-histone H3 (1:100), phospho-histone H2A.x (1:200), p53 (1:400), alpha-tubulin (1:200) and Hoechst 33342 (2 ug/mL). Cells were labeled for multiplexed imaging on two separate plates: a) Hoechst 33342, MitoTracker Red, phospho-histone H3, and alpha-tubulin, and b) Hoechst 33342, phospho-histone H2A.x, and c-Jun. A final rinse with HBSS (50 uL) was performed before analysis. The primary and secondary antibodies for the proteins were phospho-histone H3 (rabbit anti-phospho-histone H3 and FITC-donkey anti-rabbit IgG), phospho-histone H2A.x (mouse anti-phospho-histone H2A.x and FITC-donkey anti-mouse IgG), c-Jun (rabbit anti-phospho-c-Jun and Cy3-donkey anti-rabbit IgG), p53 (sheep anti-p53 and Cy5-donkey anti-sheep IgG), alpha-tubulin (mouse anti-alpha-tubulin and Cy5-donkey anti-mouse IgG). These antibodies are available as the CellCiphr HepG2 assay kit (Millipore).Digital images of each well were captured using a Cellomics ArrayScan VTI (Thermo Scientific Cellomics) (0.8 NA objective, 0.63x optical coupler, and XF-93 filter set) at 20x magnification. The images were acquired using the autofocus feature of the ArrayScan instrument, which entails the following steps. First, the camera focuses on channel 1 (Hoechst 33342), where nuclei are identified. Second, a Z offset of 1 um is used for capturing mitochondria (MitoTracker Red). […]

SMILES	outcome	AC50
CCON=C(CC)C1=C(O)CC(c2c(C)cc(C)cc2C)CC1=O (stereo not given)	inactive	–
CCCN(CCC)c1c([N+](=O)[O-])cc(S(N)(=O)=O)cc1[N+](=O)[O-]	inactive	–
CN(C)C(=S)SSC(=S)N(C)C	inactive	–
Cc1c(F)c(F)c(COC(=O)C2C(/C=C(\Cl)C(F)(F)F)C2(C)C)c(F)c1F (stereo not given)	inactive	–
CS/C(C)=N/OC(=O)N(C)SN(C)C(=O)O/N=C(\C)SC	inactive	–
O=C(O)c1nc(Cl)ccc1Cl	inactive	–
CC1=C(C(=O)Nc2ccccc2)SCCO1	inactive	–
CON(C)C(=O)Nc1ccc(Cl)c(Cl)c1	inactive	–
COc1ccc(C(c2ccc(OC)cc2)C(Cl)(Cl)Cl)cc1	–	100 µM (active)
OC(c1ccc(Cl)cc1)(c1cncnc1)c1ccccc1Cl (stereo not given)	inactive	–
C=CC1(C)OC(=O)N(c2cc(Cl)cc(Cl)c2)C1=O (stereo not given)	inactive	–
CCOc1cc(Oc2ccc(C(F)(F)F)cc2Cl)ccc1[N+](=O)[O-]	inactive	–
CC(C)Oc1cc(-n2nc(C(C)(C)C)oc2=O)c(Cl)cc1Cl	inactive	–
CC(C)(C)c1ccc(CSc2cnn(C(C)(C)C)c(=O)c2Cl)cc1	inactive	–
CCOC(=O)CC(SP(=S)(OC)OC)C(=O)OCC (stereo not given)	inactive	–
O=C(O)COc1nc(Cl)c(Cl)cc1Cl	inactive	–
COc1nc(NC(C)C)nc(NC(C)C)n1	inactive	–
C#CCOS(=O)OC1CCCCC1Oc1ccc(C(C)(C)C)cc1 (stereo not given)	–	82.3 µM (active)
COc1cnc(OC)n2nc(NS(=O)(=O)c3c(OCC(F)F)cccc3C(F)(F)F)nc12	inactive	–
COP(N)(=O)SC (stereo not given)	inactive	–

SMILES	outcome	AC50
C=CCC1=C(C)C(OC(=O)C2C(C=C(C)C)C2(C)C)CC1=O (stereo not given)	–	100 µM (active)
COC(=O)C(C)Oc1ccc(Oc2ccc(Cl)cc2Cl)cc1 (stereo not given)	inactive	–
CO/C=C(/C(=O)OC)c1ccccc1Oc1cc(Oc2ccccc2C#N)ncn1	inactive	–
N#Cc1cc(Br)c(O)c(Br)c1	inactive	–
N#Cc1nn(-c2c(Cl)cc(C(F)(F)F)cc2Cl)c(N)c1S(=O)C(F)(F)F (stereo not given)	–	54.4 µM (active)
CCCC1COC(Cn2cncn2)(c2ccc(Cl)cc2Cl)O1 (stereo not given)	inactive	–
COC(=O)C=C(C)OP(=O)(OC)OC	inactive	–
COP(=S)(OC)Oc1nc(Cl)c(Cl)cc1Cl	inactive	–
Cc1ccc(-c2c(Cl)nc(C#N)n2S(=O)(=O)N(C)C)cc1	–	100 µM (active)
COc1nc(C)nc(NC(=O)NS(=O)(=O)c2ccccc2Cl)n1	inactive	–
O=C(Nc1ccccc1)Nc1ccnc(Cl)c1	–	99.5 µM (active)
CCNc1nc(Cl)nc(NC(C)C)n1	inactive	–
Cc1cc(Cl)ccc1OCC(=O)O	inactive	–
CC(C)C1(C)N=C(c2nc3ccccc3cc2C(=O)O)NC1=O (stereo not given)	inactive	–
CCNc1nc(Cl)nc(NCC)n1	inactive	–
COC(=O)N(OC)c1ccccc1COc1ccn(-c2ccc(Cl)cc2)n1	–	0.0634 µM (active)
CCCCC(CC)COC(=O)c1ccccc1C(=O)OCC(CC)CCCC (stereo not given)	inactive	–
CCCCNC(=O)n1c(NC(=O)OC)nc2ccccc21	inactive	–
Fc1ccc(Oc2ccnc3cc(Cl)cc(Cl)c23)cc1	inactive	–
N#CC(CCc1ccc(Cl)cc1)(Cn1cncn1)c1ccccc1 (stereo not given)	inactive	–
